Assay results as given in PubChem BioAssay (NCI).
This is part of a sample that, as a whole, favours compounds with a hit. Of some 83,000 tested, about 20% had one in any assay.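 Plates (96-well) were seeded with cells, treated with compound at one concentration, and incubated for 48 hours before percent growth was determined.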 Values without a mark were called inactive. The source made the active and inactive calls.

These compounds were tested on A498 renal (assay: NCI-60 one-dose screen, 48 h (100 = growth as untreated, 0 = no growth, -100 = all killed)). Conditions: 10 µM unless noted.
Description: Growth inhibition of the A498 human tumor cell line is measured as a screen for anti-cancer activity. Cells are grown in 96 well plates and exposed to the test compound for 48 hours. Compounds are tested at a single concentration, which is 10^-5 M for most compounds. The reported endpoint is percent growth (GI% or GIPRCNT), where numbers from 0 - 100% represent growth inhibition, and numbers from -100% - 0 represent cell death. For example, a value of 40 represents 60% growth inhibition. A value of 0 means no net growth occurred over the course of the experiment. A value of -40 indicates 40% of cells at the beginning of the experiment died by the end of the experiment. A value of -100 means all cells are dead at the end of the experiment.
NCI-60 Human Tumor Cell Lines Screen was performed using the standard one-dose NCI protocol, which is described in more detail at https://dtp.cancer.gov/discovery_development/nci-60/default.htm.
Compounds with GIPRCNT values below 10 were considered active. Activity score was based on GIPRCNT using the following formula: […]
Score is 0 for GIPRCNT values of 100 or above, 50 for GIPRCNT values of 0, and 100 for GIPRCNT values of -100.

Point of comparison: CCCC(=O)c1cccs1, growth 61%. Against it:
- O=C(CCl)Nc1ccccc1SCc1cc(Cl)cc2c1OCOC2 — higher, 103%
- CN(CCCN(C)CCC1CCCCC1)CCC1CCCCC1 — higher, 84.7%
- Cn1/c(=N\N=C\c2ccccc2OCCO)sc2ccccc21 — higher, 103%
- Cc1ccc(N2C(=O)c3cccc4c(N)c(S(=O)(=O)O)cc(c34)C2=O)cc1 — higher, 136%
- CS(=O)CC(=N\O)/C(CS(C)=O)=N\O (stereo not given) — higher, 111%
- Cc1ccc2nc(-c3ccc(N=Cc4ccccc4O)cc3)sc2c1 — higher, 64.5%
- CC(=O)C[n+]1ccc(C)cc1Sc1ccccc1C — higher, 127%
- CC(C)(CC(=O)O)CC(=O)O — higher, 93.7%
- Cc1cccc(-[n+]2noc(N)n2)c1 — higher, 113%
- CC(=O)N=c1ccc2nc3c(cc(N)c4ccccc43)oc-2c1 — higher, 80.5%
- CN(C)c1ncnc2c1cnn2C — higher, 112%
- CCCCCC(=O)OCCC1CCCCC1 — higher, 79.3%
- NNC(=O)N/N=C1\C(=O)N(c2nccs2)C(=O)C(=O)C1c1nc2ccccc2s1 (stereo not given) — higher, 98.3%
- CC(=O)OC/C(C)=C\CC(C)COC(C)=O (stereo not given) — higher, 95.7%
- Cc1ccc(S(N)(=O)=O)cc1Cl — higher, 106%
- CNc1ccccc1C(N)=O — higher, 121%
- COc1cc(OC)c(NC(=O)C(Sc2nc(C)cc(C)c2C#N)c2ccccc2)cc1Cl (stereo not given) — higher, 111%
- C[n+]1c(/C=C\C=C\N2CCCCC2)sc2ccccc21 — lower, 43.5%
- Nc1nc(N)nc(N2CCCCC2)n1 — higher, 89.6%
- Cn1c(=O)c2[nH]c(CCCCC(=O)O)nc2n(C)c1=O — higher, 113%
- COc1cc(C(=O)N2CCN(c3ccccc3)CC2)c2ccccc2n1 — lower, 32.3%
- CCOC(=O)/C(O)=C(\C=N\C(=S)Nc1ccc(Cl)c(Cl)c1)C(=O)OCC — higher, 101%
- Cc1nc(O)cc(=O)[nH]1 — higher, 96.2%
- Nc1ccc2c(c1)Cc1cc(N)c(N)cc1-2 — higher, 98.8%
- N#C/C(=C\c1ccc2c(c1)OCO2)c1ccccc1 — higher, 62.7%
- CCCNS(=O)(=O)c1ccc(Cl)cc1 — higher, 98.9%
- COC(=O)c1cccc([N+](=O)[O-])c1 — higher, 92.9%
- ClCC(Cl)C1CCC(Cl)C(Cl)C1 (stereo not given) — higher, 85.5%
- CC(C)Sc1ncnc2nc[nH]c12 — lower, 59.3%
- CC(C)(C)NCCC(O)c1cc(C(F)(F)F)nc2c(C(F)(F)F)cccc12 (stereo not given) — lower, 33.3%
- Nc1nc2nnc(-c3ccccc3)c(-c3ccccc3)n2n1 — higher, 87.4%
- CC(=O)Nc1ccc(C(=O)c2ccc(S(=O)(=O)Nc3ccccc3)cc2)cc1 — higher, 79.2%
- C=COC(=O)CCOCC(CC)CCCC (stereo not given) — higher, 91.9%
- CSc1nc2[nH]ncc2c(=O)[nH]1 — higher, 75.4%
- CCNc1ccc2ccccc2c1N=Nc1ccc(N=Nc2ccccc2)cc1 — higher, 137%
- CCOC(OCC)C(=O)c1ccccc1 — higher, 94%

Point of comparison: O=C(NCc1ccco1)Nc1cccc2c(NC(=O)NCc3ccco3)cccc12, growth 110% [100 µM]. Against it:
- CCC12OC(COc3ccccc3)CN1CCN2c1ccccc1 (stereo not given) — lower, 107% [100 µM]

For CCOC(=O)c1ccc(NC(=O)Nc2nccs2)cc1, the growth was 7.68% (active).
